Common to all, as to assay: NCI-60 one-dose screen, 48 h (100 = growth as untreated, 0 = no growth, -100 = all killed)
Details in all cases: 10 µM unless noted

For experiment [1], the system named is SK-MEL-2 melanoma.
The subject of experiment [2] is SN12C renal.
Experiment [3] concerns UO-31 renal.
For experiment [4], the system named is TK-10 renal.
The subject of experiment [5] is ACHN renal.
Experiment [6] relates to CAKI-1 renal.
Experiment [7] relates to A498 renal.
Experiment [8] deals with CCRF-CEM leukemia.
Experiment [9] relates to MOLT-4 leukemia.
For experiment [10], the system named is SR leukemia.
The test system of experiment [11] is RPMI-8226 leukemia.
The subject of experiment [12] is OVCAR-8 ovarian.
Experiment [13] relates to OVCAR-5 ovarian.
Experiment [14] relates to SK-OV-3 ovarian.
Experiment [15] deals with IGROV1 ovarian.
The test system of experiment [16] is OVCAR-3 ovarian.
Experiment [17] has as its system HS 578T breast.
Experiment [18] deals with NCI/ADR-RES ovarian.
Experiment [19] concerns OVCAR-4 ovarian.

The panel holds about 83,000 compounds, 20% with a hit somewhere; the sample as a whole holds those more often.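 For each line, cells grew in 96-well plates with the test compound present at a single concentration for 48 hours.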 Unmarked numbers belong to inactive results. Activity calls are given as the source filed them. Rule for the calls: active = growth percent below 10; inactive = the rest.

Regarding `O=C(Nc1ccc([N+](=O)[O-])cc1)c1cc2ccccc2cc1O`, the growth is -66.7% (active) in experiment [1]; 1.45% (active) in experiment [2]; -7.29% (active) in [3]; -19.5% (active) in experiment [4]; -6.44% (active) in experiment [5]; -13.7% (active) in [6]. Moreover, the growth is -42.5% (active) in experiment [7]; 1.14% (active) in experiment [8]; -7.97% (active) in experiment [9]; -17.1% (active) in experiment [10]; -26.9% (active) in experiment [11]; 0.735% (active) in experiment [12]. For the same compound, the growth was 20.7% in [13]; 9.58% (active) in experiment [14]; 15.2% in experiment [15]; 83.6% in experiment [16]; -19.9% (active) in experiment [17]; -9.03% (active) in [18].

As to `CC1(C)OC2OC3C(CN)OC(c4ccccc4)OC3C2O1` (centres undefined), the growth is 103% in [1]; 103% in experiment [2]; 103% in [3]; 104% in experiment [4]; 103% in experiment [5]; 92.5% in experiment [6]. Moreover, the growth was 96.8% in [7]; 104% in experiment [8]; 5.53% (active) in experiment [9]; 96.2% in [10]; 103% in experiment [12]; 104% in [13]. For the same compound, the growth in experiment [19] was 111%; in experiment [14] it was 104%; in experiment [15], 121%; in experiment [16] it was 105%; in experiment [17], 118%; in experiment [18] it was 100%.

On to `Cc1ccc(C)c2c1SC1=NNC(Oc3ccc(Cl)cc3)=C(C#N)C(=N)N12`, for which the growth is 132% in experiment [1]; 117% in [2]; 85.3% in [3]; 125% in experiment [4]; 90.6% in experiment [5]; 87.4% in [6]. Besides, the growth in [7] is 87.1%; in experiment [8] it was 96.8%; in [9], 85.2%; in experiment [10] it was 113%; in [11], 98.7%; in experiment [12], 108%. Besides, the growth in experiment [14] was 95.7%; in experiment [15], 87.8%; in experiment [17], 103%; in experiment [18] it was 105%.

For the compound `CCOCCNc1ccc(S(=O)(=O)c2ccc(N)cc2)cc1N`, the growth in experiment [1] is 111%; in experiment [2], 110%; in experiment [3], 90.8%; in [4] it was 111%; in experiment [5], 106%; in experiment [6] it was 86.7%. Further, the growth in experiment [7] was 83.2%; in [8] it was 96%; in experiment [9], 107%; in [10], 115%; in experiment [11], 92.9%; in experiment [12], 98.7%. Moreover, the growth was 103% in experiment [13]; 100% in experiment [19]; 105% in experiment [14]; 114% in experiment [15]; 100% in experiment [16]; 99% in experiment [17]. Moreover, the growth in [18] was 100%.

On to `Oc1c(C(Nc2cccc3ccccc23)c2ccccc2)ccc2cccnc12` (centres undefined), for which the growth in [1] was 0.608% (active); in experiment [2], 38.9%; in experiment [3], 20.4%; in experiment [4], 46%; in experiment [5], 22.1%; in experiment [6], 12.7%. Besides, the growth in [7] was 36.7%; in experiment [8], 13.2%; in experiment [9], -11.9% (active); in [10], 3.7% (active); in [11], 37.6%; in experiment [12], 25%. In addition, the growth is 49.8% in [13]; 11.4% in experiment [19]; 49.6% in experiment [14]; 21.5% in [15]; 22.4% in experiment [16]; 63.5% in [17]. In [18], the growth is 4.58% (active).

As for `Cc1cccc(N=NC(=S)NNc2cccc(C)c2)c1`, the growth was 111% in [1]; 102% in experiment [2]; 81.6% in experiment [3]; 136% in experiment [4]; 92.1% in experiment [5]; 94.5% in experiment [6]. Moreover, the growth in experiment [7] was 87.3%; in experiment [8], 86.6%; in [9], 98.4%; in [10], 107%; in [11], 96.4%; in [12], 108%. In addition, the growth was 111% in [13]; 101% in experiment [19]; 105% in [14]; 92.4% in experiment [15]; 139% in experiment [16]; 116% in experiment [17]. The growth in experiment [18] was 113%.

Consider `COc1cnc2c(c1)C(=O)c1c-2n(CCCNC(C)C)c(=O)c2cc(Cl)ccc12`, for which the growth is 70.2% in [1]; 17.3% in experiment [2]; -81.7% (active) in experiment [3]; -89.1% (active) in experiment [4]; -100% (active) in experiment [5]; 28.8% in [6]. Further, the growth was -2.79% (active) in [7]; -41.1% (active) in experiment [8]; -47% (active) in experiment [9]; -52.1% (active) in [10]; -59% (active) in experiment [11]; -41.6% (active) in [12]. Also, the growth was -56.1% (active) in [13]; -77% (active) in experiment [19]; -5.05% (active) in experiment [14]; -57% (active) in [15]; -78.3% (active) in experiment [16]; 58.1% in experiment [17]. Further, the growth in experiment [18] is -9.91% (active).

With `O=C1OC(/C=C/c2ccccc2)=NC/1=C/c1ccccc1[N+](=O)[O-]`, the growth in experiment [1] was 94.7%; in experiment [2] it was 104%; in [3], 66.5%; in experiment [4], 115%; in experiment [5], 91.8%; in [6], 88.7%. The growth in experiment [7] was 121%; in experiment [9] it was 91.1%; in experiment [10] it was 90.8%; in experiment [11], 91.9%; in experiment [12] it was 96.8%; in experiment [13] it was 99.1%. Also, the growth is 94.2% in experiment [19]; 101% in [14]; 79.6% in [15]; 98.4% in experiment [16]; 107% in [17]; 96.4% in experiment [18].

Turning to `Nc1ccc(C2=NNC(=O)Cc3cc4c(cc32)OCCO4)cc1Cl`, the growth in experiment [1] is 36.8%; in experiment [2], 61.1%; in [3], 61.2%; in experiment [4], 72.3%; in experiment [5], 53.3%; in [6], 48.4%. The growth was 56.3% in experiment [7]; 42.5% in experiment [8]; 34.8% in [9]; 19.6% in [10]; 56.2% in experiment [11]; 60.1% in [12]. In addition, the growth in [19] is 87.8%; in experiment [14], 57.1%; in experiment [15], 40.8%; in [17], 62.2%; in [18], 12%.

`C[N+](C)(C)CC(=O)N/N=C\c1ccco1`: the growth is 111% in [1]; 106% in [2]; 82.8% in experiment [3]; 95.2% in experiment [4]; 107% in experiment [5]; 98% in experiment [6]. Besides, the growth was 98.7% in experiment [7]; 100% in [8]; 102% in experiment [9]; 81.2% in experiment [10]; 103% in experiment [11]; 102% in [12]. The growth was 97% in [13]; 103% in [14]; 114% in experiment [16]; 99.4% in experiment [17]; 111% in experiment [18].

With `COc1ccc2[nH]cc(C3(c4c[nH]c5ccc(OC)cc45)C(=O)Nc4ccc(Cl)cc43)c2c1`, the growth is 90.7% in experiment [1]; 91.8% in experiment [2]; 46.3% in [3]; 107% in experiment [4]; 76% in [5]; 62.2% in experiment [6]. The growth was 73.8% in experiment [7]; 15.8% in [8]; 5.75% (active) in [9]; 7.95% (active) in experiment [10]; 36.4% in [11]; 90.4% in experiment [12]. Moreover, the growth is 89.1% in experiment [13]; 79.6% in [19]; 93.4% in experiment [14]; 50% in experiment [15]; 65.4% in [17]; 90.1% in experiment [18].

`COc1cc(NC(=O)CSc2nc3ccc(Cl)cc3c(=O)n2-c2ccccc2)cc(OC)c1OC`: the growth is 99.8% in [1]; 94.3% in experiment [2]; 51% in experiment [3]; 120% in [4]; 92.1% in [5]; 83.3% in experiment [6]. In addition, the growth was 46.6% in experiment [7]; 70.5% in experiment [8]; 93.2% in [12]; 96.3% in experiment [13]; 85.7% in experiment [19]; 101% in [14]. Besides, the growth in experiment [15] is 91.5%; in [16] it was 97%; in experiment [17] it was 81.5%; in [18], 90.8%.

With `O=C1Nc2ccccc2/C1=C\c1nc(C2CCN(S(=O)(=O)c3ccc(F)cc3)CC2)n2ccccc12`, the growth in experiment [1] is 17.8%; in [2], 46%; in experiment [3], 68.2%; in experiment [4], 60.1%; in experiment [5], 55.6%; in experiment [6] it was 57.8%. The growth in experiment [7] is 82.9%; in experiment [8] it was 95.1%; in [9], 100%; in [11], 94.3%; in experiment [12], 18%; in experiment [13] it was 88%. Besides, the growth in experiment [19] was 13.6%; in experiment [14], 57.8%; in [15] it was 57%; in experiment [16] it was 58.6%; in [17], 19%; in [18], 17%.

In the case of `CCC(=O)NC1=C(Cl)C(=O)C(NC(=O)CC)=C(Cl)C1=O`, the growth in [1] was 111%; in experiment [2], 101%; in [3] it was 2.01% (active); in experiment [4], 50.5%; in [5], 21.2%; in experiment [6], 103%. Besides, the growth is 130% in experiment [7]; -42.7% (active) in experiment [8]; -41.3% (active) in experiment [9]; -55.1% (active) in [10]; -34.3% (active) in [11]; 99.3% in experiment [12]. Moreover, the growth in experiment [13] was 107%; in experiment [19], -98.5% (active); in [14], 99.9%; in experiment [15], 116%; in [16], -94.5% (active); in experiment [17], 135%. For the same compound, the growth in experiment [18] was 101%.

`CC[C@]1(O)C[C@H]2CN(CCc3c([nH]c4ccccc34)C(C(=O)OC)(c3cc4c(cc3OC)N(C)[C@H]3[C@@](O)(C(=O)OC)[C@H](OC(C)=O)[C@]5(CC)[C@@H]6C[C@@H]6CN6CC[C@]43[C@@H]65)C2)C1` (some centres undefined): the growth was 45.5% in [1]; 22.2% in experiment [2]; 9.66% (active) in [3]; 52.7% in experiment [4]; 5.92% (active) in [5]; -13.2% (active) in experiment [6]. For the same compound, the growth in [7] is 16.6%; in [8] it was 4.35% (active); in [9] it was 3.74% (active); in experiment [10], -20.5% (active); in [11] it was 42.1%; in experiment [12], 19.4%. The growth is 6.6% (active) in experiment [13]; 29.1% in experiment [19]; -11.9% (active) in experiment [14]; 9.14% (active) in experiment [15]; 5.03% (active) in experiment [16]; 43.9% in experiment [17]. The growth in experiment [18] was -3.99% (active).

Turning to `CC1=C(O)C(=O)CC1`, the growth was 118% in experiment [1]; 97% in experiment [2]; 94% in [3]; 111% in [4]; 111% in experiment [5]; 90.9% in [6]. The growth is 83.7% in experiment [7]; 115% in experiment [8]; 108% in [9]; 78.4% in experiment [10]; 110% in experiment [11]; 101% in [12]. Further, the growth in experiment [13] is 112%; in [19] it was 105%; in experiment [14], 107%; in experiment [15] it was 107%; in experiment [16] it was 115%; in experiment [17], 107%. Further, the growth in experiment [18] is 106%.
